Test results taken from PubChem BioAssay AID463173 (ICCB-Longwood Screening Facility, Harvard Medical School, 2010).
About 4,300 (8.3%) of roughly 52,000 compounds were called active. What follows is part of a selection rich in actives, with near analogues and random picks from the rest. Unmarked numbers belong to inactive results. No stated cut-off is given here; in the data, active means survival mostly below about 52% (no sharp cut-off); inactive means mostly above about 56%.

These compounds were tested on DeltatarO mutant (assay: growth inhibition of S. aureus wild type versus tarO mutant, primary screen, teichoic acid synthesis inhibitors, RN4220, OD600 (AID 463173)). Conditions: OD600, 18 h, active compounds read low, screened at 18.75 µg/mL (by protocol).

In order of rising survival:
1. Cn1nc(-c2ccccc2F)c2cc(C(=O)N3CCN(c4ccccc4F)CC3)sc21  40%
2. COC(=O)c1cccc(CN2C(=O)SC(Nc3ccc(Cl)cc3)C2=O)c1 (stereo unspecified)  42%
3. COC(=O)c1cccc(CN2C(=O)SC(Nc3ccc(C)cc3)C2=O)c1 (stereo unspecified)  50%
4. COc1ccc(-c2noc(CSc3nc4ccccc4[nH]3)n2)cc1  51%
5. Cc1ccc(-c2nn(CCC(=O)Nc3ccc(Cl)c(Cl)c3)c(=O)c3ccccc23)cc1  53%
6. COc1ccc(NC(=O)CSc2nnc(-c3cccs3)o2)cc1  54%
7. Cc1ccccc1-c1noc(CSc2nc3ccccc3[nH]2)n1  57%
8. CCOC(=O)c1ccc(NC2SC(=O)N(Cc3cccc(C(=O)O)c3)C2=O)cc1 (stereo unspecified)  60%
9. COc1ccc(-c2noc(CSc3nc4ccccc4[nH]3)n2)cc1OC  62%
10. CCc1ccc(-n2nc3ccc(NC(=O)c4cc5ccccc5o4)cc3n2)cc1  65%
11. CN1C(=O)SC(Nc2ccccc2)C1=O (stereo unspecified)  65%
12. COc1ccc(N2CCN(C(=O)c3cc4c(-c5ccccc5F)nn(C)c4s3)CC2)cc1  65%
13. CCCCNS(=O)(=O)c1ccc(N2CCCCS2(=O)=O)cc1  66%
14. CC1(C)Cc2ccccc2-c2nc(NN)[nH]c(=O)c21  67%
15. CC(=O)c1ccc(NC(=O)CCc2nc(-c3ccc(C)cc3)no2)cc1  67%
16. CCNc1nc(NC(C)(C)C)nc(Oc2ccc(=O)n(C)n2)n1  68%
17. O=c1cc(-c2ccccc2)nc(SCc2nc(-c3ccc(Cl)cc3)no2)[nH]1  69%
18. O=C(CCn1nc(-c2ccccc2)c2ccccc2c1=O)Nc1ccccc1  69%
19. Cc1ccc(C)c(NC(=O)CCc2nc(-c3ccc(C(C)(C)C)cc3)no2)c1  69%
20. CCCNC(=O)CCn1nc(-c2ccccc2)c2ccccc2c1=O  70%
21. CC(C)c1ccc(-c2noc(SCC(=O)N3CCCCC3)n2)cc1  72%
22. COc1cc(OC)c(Nc2ncnc3onc(-c4cccc(Cl)c4)c23)cc1Cl  73%
23. Cc1ccc(NC(=O)Cn2ncn3c(cc4ccccc43)c2=O)cc1C  73%
24. CNS(=O)(=O)c1cn(CC(=O)Nc2ccc(OC)c(Cl)c2)cc1S(=O)(=O)NC  74%
25. COc1ccc(-c2nn(C)c3sc(C(=O)N4CCN(c5cccc(C)c5C)CC4)cc23)cc1OC  75%
26. Cc1ccc(Cl)cc1-n1c(=O)c2sc3ccccc3c2n(CC(=O)NC2CCCCC2)c1=O  77%
27. COc1ccc(Br)cc1CNC(=O)c1cnc2sc(N3CCC(C)CC3)nn2c1=O  78%
28. COc1ccc(Cl)cc1NC(=O)CN(C)S(=O)(=O)c1ccc2c(c1)CCCN2C(C)=O  78%
29. Cc1cccc(N2CCN(C(=O)CCc3c(C)nc4ncnn4c3C)CC2)c1C  79%
30. CCN(C(=O)CSc1nc(-c2ccccc2)no1)c1ccccc1  79%
31. COc1cc2c(cc1OC)C(COc1ccc3c(C)cc(=O)oc3c1)N(C(=O)Cc1ccc(F)cc1)CC2 (stereo unspecified)  80%
32. CCn1c(CN2CCC(C)CC2)nc2cc(NC(=O)COc3ccc([N+](=O)[O-])cc3)ccc21  82%
33. CCCCC(Sc1nc2cc3c(cc2c(=O)n1CCCC(=O)NCc1ccc2c(c1)OCO2)OCO3)C(=O)OCC (stereo unspecified)  82%
34. Cc1cccc(-c2noc(CSc3nc(-c4ccc(F)cc4)cc(=O)[nH]3)n2)c1  83%
35. Cc1ccc(-c2noc(-c3nnn(CC(=O)Nc4ccc(C)cc4Cl)c3N)n2)cc1  83%
36. Cc1ccc(N2C(=O)SC(Nc3ccccc3)C2=O)cc1 (stereo unspecified)  83%
37. O=C(O)c1cccc(N2C(=O)c3cccnc3C2=O)c1  83%
38. CCc1cc(=O)[nH]c(SCc2nc(-c3ccccc3C)no2)n1  84%
39. Cc1ccc(NC(=O)Cn2ncn3c(cc4ccccc43)c2=O)cc1F  84%
40. CC(CN)(NS(=O)(=O)c1ccccc1)c1ccccc1 (stereo unspecified)  84%
41. CC(=O)c1ccc(N2CCN(S(=O)(=O)c3cc(-c4onc(C)c4C)ccc3C)CC2)cc1  84%
42. CCN(C(=O)CSc1nc(-c2ccc(C(C)C)cc2)no1)c1cccc(C)c1  84%
43. CC1=C(c2ccc(C(C)C)cc2)S(=O)(=O)N=C1N1CCN(c2ccccc2F)CC1  85%
44. COc1ccc(CCNC(=O)c2cc3c(-c4ccccc4F)nn(C)c3s2)c(OC)c1  85%
45. COc1ccc(C)cc1NC(=O)c1cc2c(=O)n3cccc(C)c3nc2s1  86%
46. Cc1ccc(NC(=O)CN2C(=O)CCSc3ccc(S(=O)(=O)N4CCCC4)cc32)cc1  86%
47. COc1ccc(-c2noc(CCC(=O)Nc3ccc(C(F)(F)F)cc3)n2)cc1  86%
48. CCOC(=O)c1cc(-c2ccccc2)n(-c2cccc(C(=O)Nc3ccc(F)c(F)c3)c2)c1C  87%
49. NCCSC1CC(=O)N(c2ccc(Cl)cc2)C1=O (stereo unspecified)  88%
50. CCOc1ccc(NC(=O)Cn2cc(S(=O)(=O)N3CCN(c4ccccc4F)CC3)c3ccccc3c2=O)cc1  89%
51. COc1ccc(-c2onc(C)c2C)cc1S(=O)(=O)NCc1ccc(C)o1  89%
52. COc1ccc2nc(N(Cc3cccnc3)C(=O)c3ccc(Cl)cc3)sc2c1  89%
53. COc1cccc(C(C(=O)NCC2CCCO2)N(CC2CCCO2)C(=O)CC2C(=O)c3ccccc3S2(=O)=O)c1 (stereo unspecified)  90%
54. COc1ccc(COC(=O)C2=C(C)NC3(O)c4ccccc4C(=O)C23O)cc1 (stereo unspecified)  90%
55. O=C(Cn1c(=O)n(-c2ccc(Cl)cc2)c(=O)c2sc3ccccc3c21)NC1CCCC1  90%
56. CN1C(=O)C2(c3ccccc31)N(c1ccccc1)C(=O)CS2(=O)=O (stereo unspecified)  91%
57. Cc1ccccc1NC(=O)CCn1nc(-c2ccc(Cl)cc2)c2ccccc2c1=O  95%
58. COc1ccc(CN=C(N)N=C(N)N)cc1  95%
59. C=CCNCc1cc2cc(OCC)ccc2[nH]c1=O  97%
60. O=C(CSc1nc(-c2ccccc2)no1)N1CCN(c2ccccc2)CC1  99%
61. COc1ccc(CNC(=O)c2cc3c(-c4ccccc4F)nn(C)c3s2)c(OC)c1  101%
62. COc1ccccc1-c1noc(CSc2nc3ccc(C)cc3[nH]2)n1  102%
63. COc1ccc(-c2nn(C)c3sc(C(=O)N4CCN(c5cc(Cl)ccc5C)CC4)cc23)cc1OC  103%
64. COc1ccc(NC2SC(=O)N(c3ccccc3)C2=O)cc1 (stereo unspecified)  105%
65. Cc1ccc(-n2c(=O)c3c(c4cc(C)ccc4n3C)n(CC(=O)Nc3cc(C)cc(C)c3)c2=O)cc1  105%
66. O=C1SC(Nc2ccc(Cl)cc2)C(=O)N1Cc1ccccc1 (stereo unspecified)  107%
67. Cc1cc(Br)ccc1NC(=O)C1CCN(S(=O)(=O)c2cccc3nsnc23)CC1  115%
68. O=c1cc(-c2ccc(F)cc2)nc(SCc2nc(-c3ccccc3Cl)no2)[nH]1  117%
69. COc1ccc(NC(=O)CSc2nc3cc(OC)c(OC)cc3c3nc(-c4ccccc4)nn23)cc1Cl  123%
70. COC(=O)c1cccc(CN2C(=O)SC(Nc3ccccc3C)C2=O)c1 (stereo unspecified)  133%
71. COc1cccc(CNC(=O)CCc2nc(-c3ccc(C)cc3)no2)c1  145%
72. COc1ccc(OC)c(C2CC(=O)Nc3c2c(=O)[nH]c2nc4ccccc4n32)c1 (stereo unspecified)  164%

With `Cc1ccc2nc(SCc3nc(-c4ccc(Cl)cc4)no3)[nH]c2c1` the survival was 28% (active).
With `Cc1ccccc1-c1noc(CSc2nc(-c3ccc(F)cc3)cc(=O)[nH]2)n1` the survival was 37% (active).
`Cc1ccc2nc(SCc3nc(-c4ccccc4C)no3)[nH]c2c1` was tested, and the survival was 25% (active).
In the case of `COc1ccc(-c2noc(CSc3nc4ccc(C)cc4[nH]3)n2)cc1`, the survival is reported as 39% (active).
With `Cc1ccc(NC(=O)CCn2nc(-c3ccccc3)c3ccccc3c2=O)c(C)c1` the survival was 52% (active).
In the case of `COc1ccccc1NC(=O)CCn1nc(-c2ccccc2)c2ccccc2c1=O`, the survival is reported as 42% (active).
`Cc1ccc(NC(=O)Cn2ncn3c(cc4ccccc43)c2=O)c(C)c1` was tested, and the survival was 45% (active).
For `COC(=O)c1cccc(CN2C(=O)SC(Nc3ccc(Br)cc3)C2=O)c1` (stereo unspecified), the survival was 23% (active).
`Cc1ccc(CN2C(=O)SC(Nc3ccc(Cl)cc3)C2=O)cc1` (stereo unspecified) was tested, and the survival was 30% (active).
In the case of `CCOc1ccc(NC2SC(=O)N(Cc3ccccc3)C2=O)cc1` (stereo unspecified), the survival is reported as 42% (active).
For `Cc1ccc(CN2C(=O)SC(Nc3ccccc3)C2=O)cc1` (stereo unspecified), the survival was 40% (active).
For `COc1ccc(-c2nn(C)c3sc(C(=O)N4CCN(c5cccc(Cl)c5)CC4)cc23)cc1OC`, the survival was 54% (active).
`COc1ccccc1N1CCN(C(=O)c2cc3c(-c4ccccc4F)nn(C)c3s2)CC1` was tested, and the survival was 46% (active).
In the case of `COc1ccc(NC(=O)c2cc3c(-c4ccccc4F)nn(C)c3s2)c(OC)c1`, the survival is reported as 44% (active).
For `Cc1ccc(Cl)cc1-n1c(=O)c2sc3ccccc3c2n(CC(=O)NC2CCCC2)c1=O`, the survival was 13% (active).
In the case of `CCN(C(=O)CCc1nc(-c2ccc(C)cc2)no1)c1cc(C)ccc1C`, the survival is reported as -4% (active).
In the case of `CCN(C(=O)CSc1nc(-c2ccccc2)no1)c1cccc(C)c1`, the survival is reported as -3% (active).
`O=C(CSc1nc(-c2ccccc2)no1)N1CCCCC1` was tested, and the survival was 39% (active).
For `CCN(C(=O)CCc1nc(-c2ccc(C)cc2)no1)c1cccc(C(F)(F)F)c1`, the survival was -5% (active).
